From PubChem BioAssay AID624273 (Broad Institute, 2012)
Hit rate of the full screen: of about 1,000 compounds, about 230 (23%) were called active. Inconclusive results (about 1%) are left out. The list shows a part of the results. Potency and affinity values are given separately. A number with no mark means an inactive call. No rule for the calls is given here.

Target: Long-chain-fatty-acid--AMP ligase FadD28 (Mycobacterium tuberculosis (strain ATCC 25618 / H37Rv)) (UniProt P9WQ59)
Experiment: inhibitors of FadD28 bisubstrate probe binding, dose response, biochemical, fluorescence polarization, cherry-pick (AID 624273)
Conditions: series mostly up to 50 µM; activity change, negative = inhibition: at the top concentration

Chain of Long-chain-fatty-acid--AMP ligase FadD28 (Mycobacterium tuberculosis (strain ATCC 25618 / H37Rv)) (P9WQ59 whole entry, looked up): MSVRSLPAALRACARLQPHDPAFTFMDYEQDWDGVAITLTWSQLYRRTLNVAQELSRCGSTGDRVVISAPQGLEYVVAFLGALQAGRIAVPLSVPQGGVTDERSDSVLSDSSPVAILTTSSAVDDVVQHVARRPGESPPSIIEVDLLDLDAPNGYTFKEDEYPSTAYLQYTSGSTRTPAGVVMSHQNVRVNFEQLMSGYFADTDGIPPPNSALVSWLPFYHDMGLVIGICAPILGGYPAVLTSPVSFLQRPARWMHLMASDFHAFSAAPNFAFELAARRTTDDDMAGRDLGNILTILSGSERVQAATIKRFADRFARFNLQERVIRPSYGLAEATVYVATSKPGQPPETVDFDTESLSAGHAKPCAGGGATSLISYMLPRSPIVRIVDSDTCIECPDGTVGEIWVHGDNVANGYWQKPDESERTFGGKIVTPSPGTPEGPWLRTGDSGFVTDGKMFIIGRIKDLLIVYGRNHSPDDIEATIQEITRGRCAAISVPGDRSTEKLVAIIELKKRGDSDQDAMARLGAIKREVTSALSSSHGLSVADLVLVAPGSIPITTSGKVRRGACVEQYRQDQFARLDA

| SMILES | activity change, negative = inhibition [%] |
| --- | --- |
| Cc1nn(C(=O)c2ccco2)c(C)c1Br | -1.79 |
| Cc1cc(NC(=O)Nc2cccc3ccccc23)no1 | -3.52 |
| COc1ccc2nc(-c3ccc(F)cc3)sc2c1 | 0.629 |
| O=C(NC(=S)NCc1nc2ccccc2[nH]1)c1ccccc1F | -0.845 |
| Cc1ccc(C(=O)NN2C(=O)/C(=C/c3cccn3C)SC2=S)cc1 | -1.32 |
| C=CCSc1nc(=O)n2cccc(C)c2n1 | -3.79 |
| c1ccc(-c2cnn3c(-c4ccccc4)c(-c4ccccc4)nc3n2)cc1 | -0.288 |
| O=C(COc1ccccc1-c1ccccc1)NCc1cccc(Cl)c1 | -0.734 |
| COc1ccc(CNCCc2ccc3c(c2)OCO3)cc1Br | -4.77 |
| CC(C)c1ccc(NC(=O)CCCC(=O)NCCc2ccccc2)cc1 | -4.77 |
| CC(C)(C)c1ccc(NC(=O)C(=O)C2C(=O)Nc3ccccc32)cc1 (centres undefined) | -1.66 |
| COC(=O)c1c(N(S(C)(=O)=O)S(C)(=O)=O)sc2c1CCN(c1ncc(C(F)(F)F)cc1Cl)C2 | 2.06 |
| CCOC(=O)C1=C(C)OC(N)=C(C#N)C1c1cc(F)ccc1F (centres undefined) | -0.975 |
| Cc1cc(C)n2nc3nc(N4CCCC4)nc(-c4ccccc4)c3c2n1 | -2.65 |
| CC(=O)NN1C(=O)/C(=C\c2ccc(Br)o2)SC1=S | -22 |
| O=C(CSc1nc2ccsc2c(=O)n1Cc1ccc(C(=O)O)cc1)NCc1ccco1 | -3.94 |
| Cc1nn(CCc2nn[nH]n2)c2nc(-c3ccc(C4CCCCC4)cc3)cc(C(F)(F)F)c12 | -13.7 |
| O=C(CSc1nc2ccccc2[nH]1)NC1CCCc2ccccc21 (centres undefined) | 2.68 |
| CCOC(=O)c1[nH]nc2c1C(=O)N(CC)C2=O | 5.22 |
| Cc1cc(-n2c(C)cc(C(=O)COc3ccc(F)c(F)c3)c2C)no1 | -2.54 |
| COc1ccc(OCC(=O)NNC(=O)C(=O)N2CCCC2)cc1 | -2.89 |
| COc1ccc(S(=O)(=O)N(C)C[C@H]2Oc3ccc(NC(=O)Nc4ccc5c(c4)OCO5)cc3C(=O)N([C@H](C)CO)C[C@@H]2C)cc1 | -13.2 |
| O=C(CSc1nnc(CNC(=O)C23CC4CC(CC(C4)C2)C3)n1-c1ccccc1)Nc1ccc(F)cc1 | -3.94 |
| CCCCCCCCCCCCC(=O)CCCCC(=O)O | -11.5 |
| COc1ccc(OC)c(NC(=O)c2nnn(CCc3ccccc3)c2N)c1 | -5.48 |
| O=C(COc1ccccc1)Nc1ccc(CN2CCCCC2)cc1 | -0.991 |

| SMILES | activity change, negative = inhibition [%] |
| --- | --- |
| COc1ccc(CN2CCC(C(=O)Nc3ccc(Oc4cccnc4)cc3)CC2)c(C)c1C | -2.98 |
| COc1ccc(N2CC(C(=O)Nc3cccnc3)CC2=O)cc1 (centres undefined) | -4.29 |
| O=C(Nc1ccc(Cc2ccncc2)cc1)C1CCC(N2C(=O)C3C4C=CC(C4)C3C2=O)CC1 (centres undefined) | -6.15 |
| COc1ccc(N(CC(=O)NC2CCCCC2)C(=O)CCC(=O)Nc2nc(C)cs2)cc1 | -4.81 |
| CCOC(=O)CSc1nc(C)c2ccccc2n1 | -4.24 |
| CCOC(=O)c1ccc(Nc2cc(C)nc(-c3ccccc3O)n2)cc1 | 4.75 |
| CCOC(=O)c1ccc(NS(=O)(=O)c2ccc3c(c2)NC(=O)CCS3)cc1 | -11.2 |
| COc1cc2[nH]c(Cl)c([N+](=O)[O-])c2cc1OC | -4.27 |
| CCC1CCC(C(=O)NNC(=O)c2cc(-c3ccco3)[nH]n2)CC1 (centres undefined) | 6.66 |
| CCOC(=O)C1CCCN(C(=O)c2cc(Nc3ccc(OC)c(OC)c3)nc3ccccc23)C1 (centres undefined) | -19.4 |
| CCOC(=O)C1CCCN(C(=O)C2c3ccccc3Oc3ccccc32)C1 (centres undefined) | -3.5 |
| CCCCc1c(O)nc(SCC(=O)N2CCOCC2)n(-c2ccc(OC)cc2)c1=O | -7.17 |
| CCOc1ccc(-c2nnc(SCC(=O)N3CCCC3)o2)cc1 | 0.57 |
| Cn1c(=O)c2c(ncn2Cc2ccc(Cl)cc2)n(C)c1=O | -4.35 |
| COc1ccc2c(C)cc(SCC(=O)N(C)C3CCS(=O)(=O)C3)nc2c1 (centres undefined) | 10.8 |
| Cc1ccccc1Nc1ccc([N+](=O)[O-])cn1 | 0.292 |
| O=C(COC(=O)c1ccccc1NC(=O)c1ccco1)Nc1ncc(Cl)cc1Cl | -1.69 |
| Cn1ccc(C(=O)NC(=S)Nc2ccc([N+](=O)[O-])cc2O)n1 | -9.47 |
| COc1ccc(C(=O)NNC(=O)C(=O)N2CCCCC2)cc1OC | -1.68 |
| Cc1ccccc1CS(=O)(=O)Cc1ccc(C(=O)NCc2ccco2)o1 | -2.3 |
| O=C(NCc1n[nH]c(=S)n1-c1ccccc1)c1ccco1 | -3.99 |
| COc1ccccc1NC(=O)Nc1cccc(C)n1 | -5.5 |
| CC(=O)c1cccc(NC(=O)COC(=O)c2ccccc2C)c1 | -1.82 |
| COc1ccc(C(=O)COC(=O)CNS(=O)(=O)c2ccc(C)cc2)cc1 | -11.6 |
| O=C(Cn1c(=O)oc2ccccc21)Nc1cccc(Cl)c1 | 0.08 |
| COc1cccc(C(=O)NCc2ccccc2OC)c1 | -1.19 |

| SMILES | activity change, negative = inhibition [%] |
| --- | --- |
| COC(=O)c1cc2oc(C)cc2n1CC(=O)N(C)c1ccccc1 | -5.85 |
| COc1cccc(NCc2cc(=O)oc3cc(-c4ccccc4)c(O)cc23)c1 | -4.19 |
| CCOC(=O)Cn1cc(C(=O)c2ccco2)c2ccccc21 | 5.76 |
| COc1ccc(-c2cc(C)no2)cc1S(=O)(=O)N(C)c1cccc(C)c1 | -6.11 |
| COc1ccccc1C(=O)COC(=O)c1nc2nc(C)cc(C)n2n1 | -5.13 |
| CCCSC1=N/C(=C\C=C\c2ccco2)C(=O)S1 | -0.768 |
| CC(C)(C)NC(=O)Cn1nnc(-c2ccccc2Cl)n1 | -0.253 |
| COc1cccc(NC(=O)Cn2nnc(C(=O)Nc3ccccc3)c2N)c1 | -12.1 |
| COc1ccc(OC)c(NC(=O)NNC(=O)c2cc3occc3[nH]2)c1 | -1.69 |
| COc1ccc(CC(=O)OCC(=O)NC(=O)NC23CC4CC(CC(C4)C2)C3)cc1 | -18.2 |
| Cc1ccc(NC(=O)CN(C)C(=O)c2cc(-c3ccco3)nc3ccccc23)cc1 | -8.04 |
| CCc1nc(C)cn1S(=O)(=O)c1cc(C)c(OC)c(C)c1C | -6.02 |
| Cc1cccc(OCC(=O)N2CCN(C(=O)Cc3ccccc3)CC2)c1 | -6.77 |
| COc1cccc(OCCn2cc(/C=N/NC(=O)c3ccncc3)c3ccccc32)c1 | -1 |
| COc1cc(/C=N/NC(=O)Cn2nc([N+](=O)[O-])cc2C)cc(Br)c1OCc1ccccc1 | -0.747 |
| COc1ccc2c(c1OC)C(=O)N1C2SC(C)(C)[C@H]1C(=O)NCCCOC(C)C (some centres undefined) | -1.76 |
| Cc1cccc(-n2c(O)c(C=NCCCN3CCOCC3)c3ccccc3c2=O)c1 | -1.13 |
| Nc1ccccc1C#Cc1ccc([N+](=O)[O-])cc1 | -6.75 |
| Cc1cccnc1C(NC(=O)C1CCN(CCCc2ccccc2)CC1)c1ccc(Cl)cc1 (centres undefined) | -2.31 |
| CON(C)C(=O)c1ccccc1N(C)C(=O)OC(C)(C)C | -0.108 |
| O=C(CSc1nnc(Cc2ccccc2)o1)c1ccc2c(c1)OCO2 | -8.26 |
| CC1CCN(S(=O)(=O)c2ccc(NC(=O)Cn3nnc(-c4ccccc4F)n3)cc2)CC1 | -2.23 |
| O=C(CSc1ccc(-c2nc3ccccc3[nH]2)cn1)Nc1ccc(S(=O)(=O)NC2CC2)cc1 | -1.38 |
| Cc1ccc(C)c(OCCC(=O)OCC(=O)Nc2cccc(S(=O)(=O)N3CCCC3)c2)c1 | 8.54 |
| Cc1ccc(NC(=O)COC(=O)c2cccc(S(=O)(=O)N3CCCCCC3)c2)cc1 | -3.13 |
| CC(Sc1nnc(CNc2cccc3ccccc23)n1-c1ccccc1)C(=O)N/N=C/c1ccco1 (centres undefined) | -0.168 |

| SMILES | activity change, negative = inhibition [%] |
| --- | --- |
| Cc1cc(C)c2sc(N(CCCN(C)C)C(=O)c3ccc(S(=O)(=O)N4CCCc5ccccc54)cc3)nc2c1 | -2.43 |
| CC1(C)Oc2ccc3ccc(=O)oc3c2/C(=C/O)C1=O | -0.411 |
| COc1ccc(C2NC3=C(CCC3)C3(C#N)C4(N=C(N)C23C#N)OCCO4)cc1 (centres undefined) | -11 |
| O=C(Cc1ccc(Cl)cc1)Nc1ccc(N2CCN(C(=O)c3ccco3)CC2)c(Cl)c1 | -3.35 |
| Cc1nn(-c2ccccc2)c(Cl)c1/C=N/NC(=O)c1cccnc1 | 6.19 |
| CCOC(=O)c1c(C)nc2sc3c(=O)n(-c4ccc(C(C)=O)cc4)cnc3c2c1-c1ccc(OC)cc1 | 2.06 |
| C=CCOc1ccc(C2OC34CCCCC3C(C#N)(C#N)C2(C#N)C(=N)O4)cc1 (centres undefined) | -3.77 |
| N/C(CSc1ccc(Cl)cc1)=N\NC(=O)c1ccncc1 | -6.22 |
| Cc1c(NC(=O)c2ccc3ncccc3c2)c(=O)n(-c2ccccc2)n1C | -5.27 |
| COC(=O)c1cc(C)nc2c1C(=O)C(=O)C=C2N1CCOCC1 | -21 |
| Cc1ccc(OCCC(=O)OCC(=O)c2c(N)n(CC(C)C)c(=O)n(C)c2=O)cc1 | -11 |
| CCC(=O)c1cccc(-c2ccccc2)c1CC | -0.468 |
| COc1cc(OC)c(C2=NOC(C(=O)Nc3c(C)n(C)n(-c4ccccc4)c3=O)C2)cc1Cl (centres undefined) | -5.34 |
| COc1ccc(CN(C)C(=O)c2ccc(OCC(=O)Nc3cccc(C(F)(F)F)c3)c(OC)c2)c(OC)c1 | -1.66 |
| CCCCOc1ccc(Nc2cc(Cl)ccc2C(=O)O)cn1 | 0.048 |
| N#CCC(=O)Nc1ccc(C(=O)OCC(=O)Nc2cccc(C(F)(F)F)c2)cc1 | -17.3 |
| Cc1ccc(NC(=O)CN2C(=O)S/C(=C/c3ccc(-c4cc(C(=O)O)ccc4C)o3)C2=O)cc1C | -1.88 |
| O=C(NCc1ccccc1)C1=C[C@@H](c2ccc(C(F)(F)F)cc2)C[C@@H](OCCCCO)O1 | 2.16 |
| NC(Cc1ccc(C(F)(F)F)cc1)c1csc(NC(=O)Nc2ccccc2Cl)n1 (centres undefined) | 10.4 |
| Cc1onc(C(=O)N2CCC(C(N)=O)CC2)c1-c1ccccc1Cl | -5.26 |
| COc1cc(NC(=O)C2CCN(S(=O)(=O)c3ccc(Cl)cc3)CC2)ccc1-n1cnnn1 | -7.58 |
| CSc1cccc(CN2CCC(CCC(=O)NC3CC3)CC2)c1 | -4.63 |
| S=c1nc(-c2ccco2)[nH][nH]1 | -2.11 |
| COc1ccc(OC)c(-n2c(-c3cc(-c4ccco4)[nH]n3)n[nH]c2=S)c1 | -8.69 |
| Cc1nnc(NC(=O)C2CC(=O)N(c3ccc4c(c3)OCCO4)C2)s1 (centres undefined) | -0.245 |
| COc1ccc(C2(CNC(=O)C(c3ccccc3)c3ccccc3)CCOCC2)cc1OC | -0.359 |
